A selection: hits, their analogues and other compounds. The true share with any hit is near 6.8%.
PMK inhibit – inhibitors of Streptococcus pneumoniae phosphomevalonate kinase | purified PMK, PK/LDH-coupled NADH absorbance 340 nm | inhibition, % at 10 µM | actives 0.49% (n = 65,000) | AID 539;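 active means top-ranked compounds by inhibition in the single 10 µM screen, taking a fixed number of the strongest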;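 further: 0% = full reaction with DMSO carrier and 100% = background rate without enzyme reaction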
DPM-DC inhibit – blocks S. pneumoniae diphosphomevalonate decarboxylase; AID 556; calls only at 10 µM; purified DPM-DC, PK/LDH coupled NADH fluorescence; actives 0.49% (n = 65,000);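 active means the 320 compounds with the highest percent inhibition in the single-dose primary screen, excluding strongly autofluorescent ones, cut at about 32% in these data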;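 further: kinetic rate of NADH fluorescence loss reporting ADP formed by the decarboxylase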
Spn MK inh – inhibitors of Streptococcus pneumoniae mevalonate kinase; AID 555; purified MK, PK/LDH-coupled NADH absorbance 340 nm; inhibition, % at 10 µM; actives 0.48% (n = 65,000);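 active means ranked among the strongest by inhibition in the single 10 µM screen, a fixed top-ranked set picked for dose follow-up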
Abs 340nm – compounds absorbing at 340 nm; compound absorbance at 340 nm, fold over control; fold change at 10 µM; 65,000 tested, under 10 active;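 active means at 10 µM dose, initial 340 nm absorbance at least 2 fold that of control wells; inactive means change under 2 fold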;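 further: initial absorbance extrapolated from kinetic A340 decline of NADH oxidation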
NADH enzymes – inhibition of NAD/NADH coupling enzymes, library profiling; AID 774; IC50, µM (titrated, usually from 10 µM), without a hit: top-dose inhibition; actives 0.02% (n = 65,000); coupled PK/LDH NADH assays, four targets;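 active means single-dose screening hits from any of four coupled enzyme assays that gave an IC50 when retested across doses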;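 further: the DPM-DC format reads NADH fluorescence rather than 340 nm absorbance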
Fluor 339 460 – intrinsic fluorescence of library compounds, ex339/em460 – biochemical, MLSMR library, data from DPM-DC assay, artefact control, profiling panel. AID 709. actives 5.5% (n = 65,000). fluorescence fold increase at 10 µM. compound autofluorescence, ex339/em460 nm, NADH buffer; stronger effect = higher value; 1 = no-compound wells, NADH background;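 active means at 10 µM, mean starting fluorescence two-fold or more over control wells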;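 further: signal is the first read of a kinetic run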
The depositor's hits bear a star; i = inactive; · = no result given; + = active, no number; [ ] = another dose, or the depositor's remark.

SMILES	PMK inhibit	DPM-DC inhibit	Spn MK inh	Abs 340nm	NADH enzymes	Fluor 339 460
Cc1cc(=O)oc2cc(OCC(=O)N3c4ccccc4CC3C)ccc12 (stereo not given)	14	i	0	1.1	7%	1.9
CC(=O)N1CCN(c2nc3cc4c(cc3nc2NS(=O)(=O)c2ccccc2)OCCO4)CC1	27*	i	3	1.1	13%	2.7*
Cc1ccccc1CN1CCN(S(=O)(=O)c2ccc(F)cc2)CC1	1	+	30	1.1	28%	1.1
COC(=O)C1=C(C)OC(N)=C(C#N)C1c1ccccc1F (stereo not given)	14	i	13	1	9%	1.1
Cc1cccc(C)c1N1CCN(S(=O)(=O)c2ccc(F)cc2)CC1	10	i	5	1.1	5%	1.1
CCOC(=O)c1sc2nc(CC(=O)OC)nc(NCc3ccco3)c2c1C	16	i	0	1.1	10%	1.5
Cc1cc(NCCN2CCOCC2)n2ncc(-c3ccc(Cl)cc3)c2n1	5	·	14	1	10%	3.3*
Cc1nn2c(c1-c1ccccc1)NC1=C(C(=O)CCC1)C2c1cccnc1 (stereo not given)	11	·	0	1.1	6%	3.8*
O=C(Nc1ccc(Cc2ccncc2)cc1)c1ccco1	1	i	3	0.98	1%	1.1
Cc1sc(NC(=O)CN2CCN(c3ccccn3)CC2)c(C#N)c1C	10	i	0	0.98	3%	1.1
CCCc1cc(N2CCN(c3ccccn3)CC2)n2nc(C)c(-c3ccccc3)c2n1	0	i	9	1	6%	2.8*
COC(=O)c1ccccc1NC(=O)CN1C(=O)C2CCCN2c2ncc(Cl)cc21 (stereo not given)	4	i	13	1.1	12%	2.1*
O=c1c2ccccc2nc2n1CCCCC2	8	i	7	1	5%	1
Cc1ccc(-n2nc(C)c3c(-c4cccs4)c(C#N)c(N)nc32)cc1	0	i	11	1.1	7%	2.4*
c1ccc2c(c1)NC1(CCCCC1)n1c-2nc2ccccc21	0	·	11	1.1	6%	3.7*
C=CCn1c(=N)c(C(=O)OC)cc2c(=O)n3cccc(C)c3nc21	20	·	2	1	11%	3.8*
N#Cc1nc(COc2ccc(F)cc2)oc1N1CCCC1	10	i	7	0.98	6%	1.1
CCc1cc(=O)oc2cc(OCc3nn[nH]n3)ccc12	11	i	6	1.1	11%	3*
CCCCSc1nc(C)c(CC(=O)OC)c(=O)[nH]1	6	i	14	0.97	7%	1.1
CN(C)CCCNc1oc(-c2cccc(Cl)c2)nc1C#N	13	·	10	1	12%	3.9*
CCOc1ncccc1C(=O)OCC(=O)c1c(N)n(C)c(=O)n(C)c1=O	0	i	14	1	5%	1.1
O=C1NCCCC1C(=O)Nc1ccccn1 (stereo not given)	13	i	9	1	8%	1.1
COc1cccc(CN2CCCC(C(=O)N3CCCCC3)C2)c1OC (stereo not given)	8	i	0	1	3%	1.2
CC1(C)CC(=O)c2cnc(N3CCN(c4ccccc4)CC3)nc2C1	6	i	5	1	4%	1.2
N#Cc1nc(-c2ccco2)oc1NCCCn1ccnc1	16	·	16	1.1	16%	4*
SMILES	PMK inhibit	DPM-DC inhibit	Spn MK inh	Abs 340nm	NADH enzymes	Fluor 339 460
O=C(c1cc2c(ccc3ccccc32)oc1=O)N1CCN(CCO)CC1	5	·	2	1.1	4%	2.1*
Cc1cc2nc(C3CCN(CC4COc5ccccc5O4)CC3)[nH]c2cc1C (stereo not given)	12	i	1	0.99	11%	1
O=C(NCCN1CCN(C(=O)c2cc3ccccc3oc2=O)CC1)c1cc2ccccc2oc1=O	17	i	3	1.1	7%	1.3
COc1ccc2c(c1)cc1n2CCN=C1N	4	i	10	1.1	10%	2.8*
O=C(C1CCN(c2ccc(N3CCOCC3)nn2)CC1)N1CCc2ccccc2C1	15	·	2	1	9%	4.7*
CCOC(=O)C1=C(C)NC(C)=C(C(=O)OC)C1c1cccc([N+](=O)[O-])c1 (stereo not given)	1	i	4	0.99	3%	0.98
O=C(CSc1ccccc1C(=O)NCCCN1CCCC1=O)NCc1ccco1	9	i	0	0.99	2%	1.2
Cc1cnc(-c2nnc(N(C)C(=O)C3CCOC3)s2)cn1 (stereo not given)	5	i	7	1.1	8%	2*
CCN1CCCC1CNC(=O)Cn1cccc1C(=O)c1ccccc1C (stereo not given)	14	i	7	1	7%	1.1
O=c1c2[nH]c3cccc(Cl)c3c2ncn1CCN1CCCCC1	4	i	9	1	4%	1.6
CCOc1ccc(S(=O)(=O)NCc2ccc(F)cc2)c2cccnc12	0	i	1	1.1	10%	3.5*
Cc1ccccc1NC(=O)c1nc[nH]c1C(=O)NCc1ccccc1	4	i	6	1	4%	1.1
O=C1c2ccccc2NC(c2ccc(F)cc2)N1Cc1ccco1 (stereo not given)	4	·	5	1.1	5%	3.8*
CCOC(=O)c1cc(C#N)c(SCC(=O)c2cc(C#N)c(SC)nc2C)[nH]c1=O	16	·	8	1.2	12%	2*
COc1cc2c(C#N)c(N3CCCCC3)nc(N)c2c(N)n1	9	·	1	1.1	5%	5.1*
CC(=O)Nc1c(C(=O)N2CCN(c3ncccn3)CC2)cnn1-c1ccccc1Cl	0	i	6	1	4%	1.1
c1ccc2c3c(cc(N4CCOCC4)c2c1)OC1(N2CCOCC2)CCCCC1O3 (stereo not given)	7	·	12	1	10%	3.9*
O=C(CN1C(=O)c2cccc3cccc1c23)N1CCN(c2ccccc2)CC1	19	i	0	1	7%	1.2
C=CCn1c(N)c(C(=O)Nc2ccccc2)c2nc3ccccc3nc21	2	i	0	1.1	1%	1.4
COC(=O)c1cc(COc2ccc3oc(C)c(C(=O)OC)c3c2)c(C)o1	9	i	3	1	4%	1.1
O=C(c1ccc(Cl)c(F)c1F)N1CCCC1	8	i	2	1.1	1%	1.1
Cc1sc2ncnc(N[C@@H](CCC(=O)O)C(=O)O)c2c1C	5	i	11	1	6%	1.1
Cn1c2ccccc2c2ncn(CCCN3CCOCC3)c(=O)c21	8	i	1	1	6%	2.4*
CN(C(=O)c1cnccn1)c1nnc(-c2cccnc2)s1	30*	i	3	1	11%	1.3
